Measurements as given in PubChem BioAssay AID540332 (The Scripps Research Institute Molecular Screening Center, 2011).
Unmarked numbers belong to inactive results. How the calls were made is not given here.

System: Rolipram
Experiment: selectivity profile across receptors and CYP450s – biochemical, Ricerca HitProfilingScreen, CYP450, set 2, selectivity assay for S1P4 agonist project, profiling panel (AID 540332)
Conditions: at 30 µM; hits give high values

COCCN=C1S/C(=C\c2cc(C)n(-c3ccc(F)cc3F)c2C)C(=O)N1C
inhibition: 15%
